Inconclusive results are not listed. Values without a mark were called inactive. Active and inactive are the calls of the source. The call rests on the fitted dose curve; in most records, active means well fitted curve in the direction sought with a large enough effect; inconclusive means small, poorly fitted or top-dose-only effect, or another doubt; inactive means no such curve, though single readings can be large or run the other way.
Target: Protein phosphatase EYA2 (Homo sapiens) (UniProt O00167)
Sequence (O00167 whole entry, looked up): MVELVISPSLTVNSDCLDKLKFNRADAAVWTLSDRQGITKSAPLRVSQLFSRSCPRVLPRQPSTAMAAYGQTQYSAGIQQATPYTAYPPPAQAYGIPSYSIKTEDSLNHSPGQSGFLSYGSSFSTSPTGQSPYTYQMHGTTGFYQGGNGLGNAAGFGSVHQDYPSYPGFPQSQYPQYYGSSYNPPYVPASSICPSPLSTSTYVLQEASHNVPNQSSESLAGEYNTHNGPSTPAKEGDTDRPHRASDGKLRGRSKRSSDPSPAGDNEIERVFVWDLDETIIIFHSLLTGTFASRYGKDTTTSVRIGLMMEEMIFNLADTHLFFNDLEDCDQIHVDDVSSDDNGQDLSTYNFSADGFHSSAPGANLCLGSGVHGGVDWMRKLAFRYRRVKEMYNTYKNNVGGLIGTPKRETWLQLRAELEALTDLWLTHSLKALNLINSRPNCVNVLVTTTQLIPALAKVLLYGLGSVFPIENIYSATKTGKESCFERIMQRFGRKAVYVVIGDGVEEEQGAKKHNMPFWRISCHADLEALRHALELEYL
Assay: Inhibitors of Eya2ED: Hit Confirmation in Primary Screen
Settings: Recombinant Eya2ED, OMFP fluorescence phosphatase assay; series mostly up to 76.9 µM; activity change, negative = inhibition: at the top concentration
Method in brief: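 Eya2 (dispensed at 0.2 uM) was preincubated 10 min at ambient with compound in 50 mM HEPES pH 7.5, 50 mM NaCl, 5 uM MgCl2, 0.05% BSA, 1 mM DTT. OMFP (dispensed at 50 uM) was then added, and fluorescence (ex 485/em 525 nm) was read after 10 min. Retested as 12-point titrations; EGTA control.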

SMILES	activity change, negative = inhibition	Potency
O=C(COc1cccc(C(F)(F)F)c1)NCC(c1ccco1)N1CCCC1 (stereo unspecified)	-8.36%	
CCOC(=O)c1[nH]c(C)c(C(=O)OCC(=O)Nc2sc3c(c2C#N)CCCCC3)c1C	-4.09%	
O=C(CCCC(=O)N(CC(=O)NC1CCCCC1)c1ccccc1F)Nc1ccccn1	-0.931%	
CSCC[C@H](NC(=O)[C@@H]1Cc2ccccc2CN1)C(=O)Nc1ccc2c(c1)OCCO2	0.798%	
O=C(C1CCCN(Cc2ccccc2F)C1)N1CCc2ccccc2C1 (stereo unspecified)	3.27%	
COc1ccc(NC(=O)CNc2cc(S(=O)(=O)N3CCOCC3)ccc2N2CCOCC2)c(OC)c1	-11.5%	
C#CCOCCOCCOCCNc1nc(N2CCN(C(=O)CCCCCCCCCCNC(=O)[C@H](CCCCN)n3cc(C)nn3)CC2)nc(N2CCN(C(=O)CCCCCCCCCCNC(=O)[C@H](CCCN=C(N)N)n3cc(C[C@@H](C)CC)nn3)CC2)n1		18.4 µM (active)
CC(NC(=O)COC(=O)C1CC1C)c1cccc(Cl)c1 (stereo unspecified)	-16%	
COC(=O)C1=C(C)Nc2ncnn2C1c1ccco1 (stereo unspecified)	-29.7%	
CCOc1ccc(NC(=O)COC(=O)CN2CCCCCC2=O)cc1	15.3%	
C=CCOc1ccc(/C=C/C(=O)OCC(=O)N2CCCc3ccccc32)cc1	-12.6%	
O=C(Cn1cccc(C(F)(F)F)c1=O)c1ccc(Cl)cc1	-15.3%	
C=CCC1(C#N)C(=S)NC(C)=C(C(=O)OCC)C1c1ccccc1 (stereo unspecified)	-35.1%	
O=C(NCCC1CCCCN1S(=O)(=O)c1ccccc1)C(=O)NCc1ccccn1 (stereo unspecified)	-0.504%	
Cc1nnc(SC(C)C(=O)Nc2ccc3ccccc3c2)[nH]c1=O (stereo unspecified)	2.55%	
CCOC(=O)CN(C(=O)CN1CCC(n2nnc3cc(C)ccc32)CC1)c1ccccc1	-0.334%	

SMILES	activity change, negative = inhibition	Potency
O=C(N/N=C/c1ccc(Sc2ccccn2)o1)c1cc2ccccc2cc1O	-21.1%	
O=C(C[C@H]1C/C=C/CC[C@H](Cc2ccc(F)cc2)C(=O)O[C@H](c2ccccc2)CNC1=O)NCCO	-32.4%	
Cc1ccc2c(c1)CCCN2C(=O)c1cccs1	-5.45%	
COc1cccc2[nH]c3c(=O)[nH]cnc3c12	1.53%	
COC(=O)/C=C1\NCCNC1=O	-20.2%	
Cc1cc(/C=C2\SC(=S)NC2=O)cc(C)c1O	0.396%	
O=C(NN=Cc1ccccc1Cl)c1ccc(-n2cnnn2)cc1	0.806%	
CCCc1nnc(SCc2ccc(C(=O)OC)o2)n1N	7.95%	
CC(C)(C)C(=O)Nc1nc(=S)ss1	-11.3%	
Cc1cc(C(N)=O)nn1-c1c(Cl)cc(Cl)cc1Cl	-17%	
O=S(=O)(Cc1ccccc1Cl)N1CCN(Cc2ccc3c(c2)OCO3)CC1	-4.31%	
CC(C1CC1)N(C(=O)c1ccccc1O)c1ccccc1 (stereo unspecified)	-16.4%	
O=C(CC(c1ccccc1)c1ccccc1)Nc1ccc(Cl)cn1	-4.3%	
Cc1cc(C)c(S(=O)(=O)N2CCCCC2CCNC(=O)C(=O)NCCN2CCOCC2)c(C)c1 (stereo unspecified)	-17%	
O=C(Cc1coc2cc(O)ccc12)NNC(=O)c1ccc(Br)s1	-14.3%	
